Screening results (PubChem)
Compounds with a hit are over-represented: about 2.4% of the library has one in this group of screens.
Pol iota inh: inhibitors of human DNA polymerase iota. Q9UNA4. Pol iota fluorescent replication assay, 10 min. Potency, µM (highest dose often 115 µM), actives largely listed as inhibitors. 390,000 tested, 1% active
Target sequence (Q9UNA4 whole entry, looked up): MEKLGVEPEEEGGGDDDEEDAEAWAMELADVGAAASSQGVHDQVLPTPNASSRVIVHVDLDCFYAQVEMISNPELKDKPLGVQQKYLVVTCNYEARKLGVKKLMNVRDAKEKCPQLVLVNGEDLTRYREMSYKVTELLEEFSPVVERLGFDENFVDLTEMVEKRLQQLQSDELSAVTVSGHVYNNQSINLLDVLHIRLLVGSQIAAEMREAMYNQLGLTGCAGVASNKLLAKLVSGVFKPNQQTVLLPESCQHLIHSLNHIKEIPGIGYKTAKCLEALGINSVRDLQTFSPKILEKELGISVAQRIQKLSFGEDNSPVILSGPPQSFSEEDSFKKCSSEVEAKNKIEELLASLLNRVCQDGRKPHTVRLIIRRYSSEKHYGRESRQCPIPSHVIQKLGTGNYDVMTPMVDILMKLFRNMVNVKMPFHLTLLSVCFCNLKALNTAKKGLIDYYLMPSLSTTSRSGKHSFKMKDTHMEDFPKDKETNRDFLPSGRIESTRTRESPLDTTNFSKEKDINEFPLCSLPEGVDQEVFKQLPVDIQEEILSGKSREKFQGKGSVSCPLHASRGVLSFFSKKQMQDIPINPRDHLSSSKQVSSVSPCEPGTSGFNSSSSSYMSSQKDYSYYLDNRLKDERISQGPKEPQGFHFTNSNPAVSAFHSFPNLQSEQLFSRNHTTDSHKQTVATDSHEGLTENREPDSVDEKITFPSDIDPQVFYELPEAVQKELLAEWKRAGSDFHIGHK
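Pol iota at 10 nM preincubated 15 min with compounds at room temperature; reaction started with fluorescent substrate, 50 nM final. Fluorescence read kinetically at 0 and 10 min; buffer-only wells as negative control.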
FEN1 inhibitor: blocks human flap endonuclease 1 | P39748 | Recombinant FEN1 flap cleavage, fluorescence, 15 min | Potency, µM (series often up to 114 µM), usual class: inhibitors | 390,000 tested, 0.35% active | AID 588795; also: nearly all actives have a fitted effect of over 65% in size
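Enzyme 10 nM, 15 min RT preincubation with compound; start with substrate 50 nM final; reads at 0 and 15 min; qHTS titration, four-parameter Hill fit.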
Pol beta inh: blocks human DNA polymerase beta activity | AID 485314 | P06746 | 340,000 tested, 1.3% active | Potency, µM (top dose mostly 114 µM), usual class: inhibitors | Pol beta primer extension/strand displacement, fluorescence kinetic
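Preincubation: enzyme (10 nM) with compound, 15 min, RT. Reaction: substrate added to 50 nM final. Reads: 0 and 10 min. Analysis: normalized, Hill fit.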
POLH inh: DNA polymerase eta (human) inhibition; Q9Y253; recombinant Pol eta, fluorescent DNA replication assay; Potency, µM (top dose mostly 114 µM), usual class: inhibitors; 390,000 tested, 1.2% active; AID 588591
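Pol eta at 10 nM preincubated with compounds 15 min at room temperature; reaction started with fluorescent substrate (50 nM final) and read kinetically at 0 and 10 min.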
POLK inh: blocks human DNA polymerase kappa activity. Q9UBT6. 400,000 tested, 0.53% active. Potency, µM (series often up to 107 µM), usual class: inhibitors. purified Pol kappa, fluorescent DNA synthesis assay, 10 min
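50 nM final substrate added after 15 min RT preincubation of 10 nM Pol kappa with compound; fluorescence read at 0 and 10 min.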
WRN inhibitor: blocks human WRN helicase; WRN helicase unwinding, fluorescent forked duplex, kinetic; Potency, µM (top dose mostly 114 µM), hits mostly inhibitors; 360,000 tested, 0.46% active; AID 651768; also: nearly all actives have a fitted effect of over 55% in size
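Fluorescence dequenching readout, ex 525 nm/em 598 nm, kinetic mode: forked duplex DNA (100 nM final) with adjacent fluorophore and quencher unwound by WRN (20 nM final) with 2 mM ATP. Compound preincubation 15 min, room temperature.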
Hits are given with their value; [ ] = dose if it differs, or a comment. Calls follow the shape of the dose curve; as a rule, active = well fitted curve in the direction sought with a large enough effect; inconclusive = small, poorly fitted or top-dose-only effect, or another doubt; inactive = no such curve, though single readings can be large; an effect the other way counts as inactive or inconclusive.

What do the screens show for `C[N+]1(CC(=O)c2ccc(I)cc2)CCCc2ccccc21` (stereo not drawn)?
Pol iota inh: inactive; FEN1 inhibitor: inactive; POLK inh: inactive

Results for O=C(NCc1ccco1)C1CCCN(S(=O)(=O)c2ccc(-n3cnnn3)cc2)C1 (stereo not drawn) ?
Pol iota inh: inconclusive; FEN1 inhibitor: inactive; Pol beta inh: 25µM; POLH inh: 20µM; POLK inh: inconclusive; WRN inhibitor: inactive

How did O=c1c2c([N+](=O)[O-])cc([N+](=O)[O-])cc2sn1-c1ccc(Br)cc1 do in these assays?
Pol iota inh: inactive; FEN1 inhibitor: inactive; Pol beta inh: inactive; POLH inh: inactive; POLK inh: inactive; WRN inhibitor: 79.4µM

Results for OC(C[n+]1ccccc1Cl)c1ccccc1 (stereo not drawn) ?
Pol iota inh: inactive; FEN1 inhibitor: inactive; POLK inh: inactive

Results for CS(=O)(=O)C1=NSC2=NC(=O)/C(=C\c3ccc(OC(=O)c4ccco4)c(Br)c3)C(=N)N21 ?
Pol iota inh: inconclusive; FEN1 inhibitor: inconclusive; Pol beta inh: inconclusive; POLH inh: 50µM; POLK inh: inactive; WRN inhibitor: inconclusive

How did COc1ccc(CCN(C(=O)/C=C/C(=O)O)C2CC(=O)N(c3ccccc3)C2=O)cc1 (stereo not drawn) do in these assays?
Pol iota inh: inactive; FEN1 inhibitor: inactive; Pol beta inh: inactive; POLH inh: inactive; POLK inh: inactive; WRN inhibitor: inactive

What do the screens show for `CCCn1c(SCC(=O)N2CCc3ccccc3C2)nc(O)cc1=O`?
Pol iota inh: 10µM; FEN1 inhibitor: inactive; POLH inh: inactive; POLK inh: inconclusive; WRN inhibitor: inactive

What do the screens show for `COc1ccc(Cn2c(SCc3ccc(C(=O)NCc4ccc(C)cc4)cc3)nc3cccnc32)cc1`?
Pol iota inh: 79.4µM; FEN1 inhibitor: inconclusive; Pol beta inh: inactive; POLH inh: inactive; POLK inh: inactive

What do the screens show for `O=C(CCn1c(=O)c2cccn2c2ccc(F)cc21)NCCc1ccccc1`?
Pol iota inh: inactive; FEN1 inhibitor: inactive; Pol beta inh: inactive; POLH inh: inactive; POLK inh: inactive; WRN inhibitor: inactive

How did Nc1nc(-c2ccco2)c(-c2ccco2)s1 do in these assays?
Pol iota inh: inconclusive; FEN1 inhibitor: inactive; Pol beta inh: inconclusive; POLH inh: inconclusive; POLK inh: inactive; WRN inhibitor: inactive

How did Cc1ccccc1NC(=O)COc1ccccc1C(=O)Nc1ccccc1 do in these assays?
Pol iota inh: inactive; FEN1 inhibitor: inactive; POLK inh: inactive

Results for CC1CCc2cc(F)cc3c2N1C(=O)C(C(=O)Nc1cnccn1)C3=O (stereo not drawn) ?
Pol iota inh: inactive; FEN1 inhibitor: inactive; POLK inh: inactive

Results for O=C(Nc1nc(-c2cccs2)cs1)C1CC(=O)N(c2ccc3c(c2)OCCO3)C1 (stereo not drawn) ?
Pol iota inh: inactive; FEN1 inhibitor: inactive; POLK inh: inactive

What do the screens show for `O=C(C[n+]1ccccc1)c1ccc(O)c(O)c1`?
Pol iota inh: inconclusive; FEN1 inhibitor: inactive; POLK inh: inconclusive

Results for O=C(COC(=O)c1ccc([N+](=O)[O-])o1)c1ccccc1 ?
Pol iota inh: inactive; FEN1 inhibitor: inactive; Pol beta inh: inactive; POLH inh: inactive; POLK inh: inactive; WRN inhibitor: inactive

How did CC(C)c1ccc(NC(=O)C[n+]2ccn(C3=C([O-])c4ccccc4C3=O)c2)cc1 do in these assays?
Pol iota inh: inconclusive; FEN1 inhibitor: inactive; Pol beta inh: inconclusive; POLH inh: 79µM; POLK inh: inactive; WRN inhibitor: inactive

How did O=C1NC(=S)S/C1=C\c1coc2ccc(O)cc2c1=O do in these assays?
Pol iota inh: inconclusive; FEN1 inhibitor: inactive; Pol beta inh: inconclusive; POLH inh: 50µM; POLK inh: inactive; WRN inhibitor: inconclusive

Results for CCN(c1ccccc1)S(=O)(=O)c1ccc(Oc2ccc(-n3ccnc3)cc2)nc1 ?
Pol iota inh: inactive; FEN1 inhibitor: inactive; Pol beta inh: 40µM; POLH inh: inactive; POLK inh: inactive; WRN inhibitor: inactive

What do the screens show for `Cc1cc(O)c(C=O)c2c1C(=O)Oc1c(COC(=O)/C=C/C(=O)O)c(O)c(C(=O)O)c(C)c1O2`?
POLK inh: 3.55µM
